HSF1 inhib: HSF1 inhibition | NIH3T3-HGL HSE-luciferase, MG132-induced, luminescence 8 h; hits give low values | activity change, negative = inhibition, % at 7.5 µM (by protocol) | hit rate 0.77% among 300,000;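 active = more than half of replicate wells show activity change below -50%, luminescence cut by over half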;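 note: luciferase reports HSF-1 transcriptional activity via heat shock element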
HIF act: HIF pathway transcriptional activation; activation, % at 7.5 µM (by protocol); U2OS HRE-luciferase reporter, luminescence; normalized: DMSO 0%, desferrioxamine 100%; hit rate 0.32% among 300,000;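 active = mean activation of at least 10% of the iron chelator positive control signal, with at least half of replicates also reaching 10%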
ARNT TACC3 PPI: disruptors of human ARNT/TACC3 interaction; hit rate 0.66% among 390,000; AlphaScreen His-ARNT PAS-B/GST-TACC3 binding, luminescence; TACC3 fragment carries E629A point mutation; AID 623870; inhibition, % at 9.99 µM;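 active = mean inhibition of replicates at least 50% and at least half of replicates each reaching 50%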
HSF-1 act: increases HSF-1 driven luciferase reporter signal; NIH3T3-HGL HSF-1 luciferase reporter, MG132, 8 h; 100% = twice DMSO control signal; activation, % at 9 µM; hit rate 1.7% among 300,000;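 active = mean replicate activation of at least 50% with a set share of replicates each reaching 50%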
HSP90 inh: inhibitors of HSP90 luciferase refolding in rabbit reticulocyte lysate | luciferase refolding luminescence, 3 h | inhibition, % at 5.6 µM | hit rate 0.91% among 290,000;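 active = inhibition above the screen-wide mean plus 3 SD, computed separately per campaign, cut at about 16% in these data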;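 note: inhibitors lower the luminescence because luciferase stays unfolded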
Numbers stand for hits; . = inactive; / = no result shown. Most compounds without a hit are left out; they make up all but 3.1% or so of the library.

SMILES | HSF1 inhib | HIF act | ARNT TACC3 PPI | HSF-1 act | HSP90 inh
O=C(NCc1ccccn1)c1c(Cl)cccc1Cl | . | . | . | . | .
O=C(Nc1ccn(Cc2ccccc2F)n1)c1ccc(COc2cccc(Br)c2)cc1 | . | . | . | 51.5 | .
Cc1nnsc1S(=O)c1ccc(Cl)c(Cl)c1 (stereo not given) | -81 | . | . | . | .
O=C(C[C@@H]1CC[C@@H]2NC[C@@H](O)COC[C@H]2O1)Nc1ccccc1 | / | / | . | / | /
Cc1cc(C)cc(NC(=S)Nc2ccc3cn[nH]c3c2)c1 | . | . | . | . | .
COc1ccc(CN2CCN(S(=O)(=O)c3ccc(F)cc3)CC2)cc1OC | . | . | . | . | .
COc1ccc(C2=NOC(C(=O)Nc3c(C)n(C)n(-c4ccccc4)c3=O)C2)cc1OC (stereo not given) | -73 | . | . | . | .
Cc1ccc2[nH]c(-c3ccccc3)cc(=O)c2c1 | . | . | . | . | .
CCOc1ccc(CNC(=O)c2ccc3c(c2)N(CC)CCS3)cc1 | . | . | . | 55 | .
CC=Cc1ccc2n(c1=O)C[C@@H]1[C@@H](CO)[C@H](C(=O)N[C@@H](C)c3ccccc3)N(C)[C@H]21 (mixture of isomers) | / | / | . | / | /
O=C(Nc1ccccc1N1CCCCC1)C1CCN(S(=O)(=O)c2ccccc2C(F)(F)F)CC1 | -58 | . | . | . | /
O=c1o[nH]c(-c2ccccc2)c1-c1ccccc1 | -60 | . | / | . | /
CCC(=O)N1CCc2cc(S(=O)(=O)NCCC(=O)Nc3ccccc3C)ccc21 | -65 | . | . | . | .
C[C@@H]1CCCCO[C@@H](CN(C)S(=O)(=O)c2ccc(Cl)cc2)[C@H](C)CN([C@@H](C)CO)C(=O)c2cc(NS(C)(=O)=O)ccc2O1 | / | / | . | / | /
Cc1c(CC(=O)O)c(=O)oc2cc(OCc3ccc(Br)cc3)ccc12 | . | . | . | . | 17
COCC#Cc1ccc2c(c1)O[C@@H](CN(C)Cc1ccccc1F)[C@H](C)CN([C@H](C)CO)S2(=O)=O | / | / | . | / | /
C[C@@H](NC(=O)[C@@H]1[C@@H](CO)[C@@H]2Cn3c(cccc3=O)[C@@H]2N1Cc1cccnc1)c1ccccc1 | / | / | . | / | /
Cc1noc(C)c1NC(=O)N(C)C[C@H]1OCCCC[C@@H](C)Oc2ccc(NC(=O)c3ccncc3)cc2C(=O)N([C@@H](C)CO)C[C@@H]1C | / | / | . | / | /
CCOC(=O)c1c(C)[nH]c(C(=O)N/N=C/c2cc([N+](=O)[O-])ccc2O)c1C | -59 | . | 72 | . | .
COc1ccc(/C(O)=C2/C(=O)C(=O)N(Cc3ccco3)C2c2cccs2)cc1 (stereo not given) | . | . | . | . | .
Cc1cc(C)n(-c2nc3ccccc3nc2N2CCN(C(=O)c3ccccc3)CC2)n1 | . | . | . | 52 | .
O=C(C[C@@H]1C[C@@H]2c3cc(NC(=O)c4cccnc4)ccc3O[C@@H]2[C@@H](CO)O1)NCc1ccncc1 | / | / | . | / | /
CSc1ccc(/C=N/NC(=O)c2sccc2C)cc1 | . | . | . | 62 | .
C[C@@H]1CCCCO[C@@H](CN(C)S(C)(=O)=O)[C@H](C)CN([C@H](C)CO)C(=O)c2cc(NC(=O)Nc3ccc4c(c3)OCO4)ccc2O1 | / | / | . | / | /
CCCCN(CC)c1nc(-c2ccncc2)nc2ccccc12 | . | . | . | . | .
SMILES | HSF1 inhib | HIF act | ARNT TACC3 PPI | HSF-1 act | HSP90 inh
CC(=O)NC(c1ccc(C(C)C)cc1)c1c(O)ccc2ccccc12 (stereo not given) | . | . | / | . | /
O=C(O)c1cn(-c2ccccc2)nc1C(=O)O | . | . | . | . | .
CN(C)C(=O)[C@@H]1[C@@H](CO)[C@@H]2Cn3c(ccc(C4=CCCC4)c3=O)[C@H]1N2C(=O)Nc1ccccc1 | / | / | . | / | /
CC(NC(=O)c1ccc(C(C)(C)C)cc1)C(c1cccs1)N1CCOCC1 (stereo not given) | . | . | . | 69 | .
CC(C)(C)c1nc(N2CCN(C(=O)c3ccco3)CC2)c2nnn(Cc3ccccc3)c2n1 | -70 | . | . | . | .
Cc1onc(-c2ccccc2)c1C(=O)Nc1ncc([N+](=O)[O-])s1 | . | . | . | . | .
CC1CCN(Cc2nnnn2CCCC(=O)NCCc2cnn(C)c2)CC1 | . | 67 | . | . | .
O=C(CCl)N(c1ccccc1)c1c[nH]c2ccccc12 | . | . | . | . | .
COc1ccc(C2Nc3ccccc3NC3=C2C(=O)CC(C)(C)C3)cc1OC (stereo not given) | . | . | . | . | .
C[C@@H]1CN([C@@H](C)CO)S(=O)(=O)c2ccc(Br)cc2O[C@H]1CN(C)Cc1cccnc1 | / | / | . | / | /
Cc1ccc(Cn2c(=O)sc3ccccc3c2=O)cc1 | . | . | . | . | .
CCN(CC)CCN(C)Cc1nc(C(c2ccccc2)c2ccccc2)no1 | . | . | . | 54.1 | .
Cc1ccc(S(=O)(=O)N2CCN(C(=O)c3c(-c4ccccc4)noc3C)CC2)c(C)c1 | -75.8 | . | . | . | .
C=CCNC(=S)N/N=C/c1ccc(-c2ccc(Br)cc2)o1 | . | . | . | 77.7 | .
Cc1ccc(/C=N/Nc2ccc(C(=O)O)cc2)s1 | -76 | . | . | . | 79
N/C(=N\OC(=O)COc1ccc(Br)cc1Cl)c1ccccn1 | . | . | . | 51 | .
Nc1cccc(C#Cc2ccc3c(=O)c4ccccc4oc3c2)c1 | / | / | . | / | /
C=CCn1c(C)nnc1SCC(=O)Nc1nc(C)c(C(=O)N(C)C)s1 | -76 | . | . | . | .
CC1CCc2nc(/C(C#N)=C/c3ccncc3)sc2C1 (stereo not given) | . | . | / | 97 | .
O=C(COC(=O)c1ccccc1NC(=O)c1ccccc1)c1cccc([N+](=O)[O-])c1 | . | . | . | . | .
O=C(N/N=C/c1ccccn1)c1cc(C2CC2)[nH]n1 | . | . | 48 | . | .
CCN(C(=O)CSc1ncccc1C(=O)Oc1cccc([N+](=O)[O-])c1)c1cccc(C)c1 | . | . | . | 60 | .
COCCn1c(SCC(=O)c2cc(C)n(C)c2C)nc2ccccc2c1=O | -72 | . | . | . | .
COc1ccc2c(c1OC)C(=O)OC2Nc1ccc(S(=O)(=O)N=C(N)N)cc1 (stereo not given) | -60 | . | . | . | .
Cc1noc(C)c1S(=O)(=O)N(C)C[C@@H]1OCCCC[C@@H](C)Oc2ccc(NC(=O)Nc3cccc4ccccc34)cc2C(=O)N([C@H](C)CO)C[C@H]1C | / | / | . | / | /
COc1ccc(N2CCN(C(c3cccs3)C(C)NS(=O)(=O)c3ccccc3)CC2)cc1 (stereo not given) | . | . | . | 82 | .
COc1ccc(/C=N\n2nnc3ccccc32)cc1 | . | . | / | . | 29
